Activity change data for 84 compounds are collected here from PubChem BioAssay AID720553 (National Center for Advancing Translational Sciences (NCATS), 2013).

Hit rate of the full screen: of about 340,000 compounds, about 3,300 (0.97%) were called active.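 How the source made its calls: active means maximum activity change below -70%; inconclusive means maximum activity change from -70% to -50%; inactive means maximum activity change above -50%.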 The list comes from a sample in which actives are over-represented; it also holds similar structures and randomly drawn compounds.
On the % scale 0 is the no-effect control and ±100 the full control effect.

The test system of the assay is Potassium voltage-gated channel subfamily H member 2, brain isoform KCNH2 3.1 (human). Kind of assay: qHTS for Inhibitors of KCHN2 3.1: Mutant qHTS. The following applies: U2OS KCNH2 3.1, thallium flux FluxOr; hits give low values. A digest of the protocol: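 U2OS cells transduced with KCNH2 3.1 mutant virus (1.77 x 10^8 /mL, 4 h), plated overnight at 37 C, loaded 45 min with FluxOr dye plus Red40 quencher. Thallium flux rate constant from kinetic reads after stimulation buffer, normalised to controls.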
For `N#Cc1ccc(C2=CC(=O)C[C@H](c3ccc(Cl)cc3)C2)cc1`, the activity change is -83.2% (active). Under `COc1ccc([C@H]2CC(=O)C=C(c3ccc(CO)cc3)C2)cc1` stands 22.6% (inactive). Under `Cc1ccc(C(=O)NC(C)C(c2cccs2)N2CCOCC2)cc1C` (centres undefined) stands 2.91% (inactive); under `CN(C(=O)c1cccc(NC(=O)Cc2cccc([N+](=O)[O-])c2)c1)C1CCCCC1`, 18.4% (inactive). Under `CC1(C(=O)OCC(=O)Nc2ncc(Cl)cc2Cl)CC1(Cl)Cl` (centres undefined) stands 0.747% (inactive).

For the compound `CN1CCN(CCNC(=O)Nc2ccc([N+](=O)[O-])cc2)CC1`, the activity change was 4.38% (inactive).

Turning to `O=C(C1CCN(C2CCN(Cc3ccc4cc(F)ccc4n3)CC2)CC1)N1CCCC1`, the activity change is -46.6% (inactive). Regarding `COc1ccc(CN2CN(C3CCCC3)CSC2=S)cc1`, the activity change was -9.2% (inactive). In the case of `Cc1ccc(NC(=O)CN(C)C(=O)c2cccc(S(=O)(=O)N3CCCC3)c2)cc1`, the activity change is 4.37% (inactive). Under `Cc1ccc(CN(C)Cc2cc(=O)oc3cc(C)c(Cl)cc23)cc1` stands -12.5% (inactive); under `C[C@@H]1CN([C@@H](C)CO)C(=O)c2cc(NS(C)(=O)=O)ccc2O[C@@H](C)CCCCO[C@H]1CN(C)C(=O)Nc1ccc2c(c1)OCO2`, 11.4% (inactive); under `C[C@@H]1CN([C@@H](C)CO)C(=O)CCCn2nncc2CO[C@H]1CN(C)C(=O)Nc1ccc(C(F)(F)F)cc1`, -12.6% (inactive). As for `C#Cc1cc(N2CCN(C(=O)c3ccoc3)CC2)n2nc(-c3cccc(Cl)c3)cc2n1`, the activity change is 2.49% (inactive). As for `CCOC(=O)CSc1nnc(CNC(=O)c2ccco2)n1-c1ccc(F)cc1`, the figure is -10.2% (inactive). Take `Cc1ccc([C@@H]2CC=C(C(=O)O)[C@H](c3cccc(Cl)c3)N2S(=O)(=O)c2ccc(C)cc2)cc1`: the activity change is -83.7% (active). As for `O=S1(=O)CCN(Cc2ccccc2)CC1`, the figure is -7.16% (inactive).

For the compound `C[C@H]1CN([C@@H](C)CO)C(=O)CCCn2cc(nn2)CO[C@@H]1CN(C)S(=O)(=O)c1ccc(-c2ccccc2)cc1`, the activity change was -9.74% (inactive). Under `COc1ccc(/C=C(\NC(=O)c2ccccc2)C(=O)NCCN2CCOCC2)cc1OC` stands -4.51% (inactive); under `COc1ccc(-c2c(C#N)cnc(C)c2C)c(O)c1OC`, 1.89% (inactive); under `CN(C)C1=NC[C@H](Cc2ccccc2)N1CCc1ccc(F)cc1`, -104% (active). As for `O=C(Nc1cc(F)ccc1F)c1ccc2c(=O)n3c(nc2c1)CCC3`, the figure is -2.54% (inactive); as for `CCn1c(CSCc2c(Cl)cccc2Cl)n[nH]c1=S`, -10.5% (inactive); as for `COc1ccccc1NC(=O)C1=C(C)Nc2ncnn2C1c1ccc(C)o1` (centres undefined), 0.24% (inactive). On to `Cc1cccc(N2CCC(NCc3c(C(=O)N4CCCCC4)nc4c(C)cccn34)CC2)c1`, for which the activity change is -70.6% (active).

For the compound `CCN(CC)C(=O)C1=C(C)N(Cc2ccc(C(C)(C)C)cc2)C(=O)C(CC(=O)NCc2cccc3ccccc23)C1` (centres undefined), the activity change was -13.1% (inactive). With `CC1CN(C(=S)Nc2cccc(F)c2)CC(C)O1` (centres undefined), the activity change is 6.1% (inactive). Under `O=C1c2ccccc2C(=O)N1CCCc1nc(-c2ccccc2)no1` stands 6.34% (inactive); under `O=C(O)c1ccc(F)c(S(=O)(=O)Nc2ccccc2)c1`, -0.905% (inactive). As for `C[C@H]1CN([C@@H](C)CO)C(=O)CCCn2cc(nn2)CO[C@@H]1CN(C)S(=O)(=O)c1ccc(-n2cccn2)cc1`, the figure is 5.9% (inactive); as for `COC(=O)c1ccccc1N=NNc1ccc([N+](=O)[O-])cc1`, 5.4% (inactive); as for `O=C(CN1CCN(CC(=O)Nc2ccc3c(c2)OCO3)CC1)Nc1ccc(F)cc1`, -109% (active). As for `Cc1ccc([C@H]2C[C@H](O)[C@@H](n3cc(COC(=O)c4ccccc4)nn3)CN2CC2CCCCC2)cc1`, the figure is 1.72% (inactive); as for `COc1ccc(NC(=O)C[C@H]2C(=O)N(CCc3ccccc3)C[C@@H]2C)cc1`, 5.84% (inactive).

As for `N#Cc1ccc(OCC(=O)Nc2nc(-c3ccccn3)cs2)cc1`, the activity change is 6.83% (inactive).

With `N=c1n(Cc2ccc(Cl)cc2)c2ccccc2n1CC(O)c1ccco1` (centres undefined), the activity change is -89.6% (active). Under `O=C(COC(=O)c1cccc(Cl)c1)Nc1ccc2[nH]c(=O)[nH]c2c1` stands -16.7% (inactive); under `Cc1ccc(S(=O)(=O)N2CCOCC2)cc1NC(=O)c1ccncc1`, 0.781% (inactive). Under `Cc1ccc(C)c(NC(=O)c2ccc3nccnc3c2)c1` stands 5.85% (inactive); under `OCC1OC(n2cnc3c(N4CCCC4)ncnc32)C(O)C1O` (centres undefined), 3.35% (inactive). Under `Cc1ccc(C(=O)N/C(=C\c2ccc(F)cc2)C(=O)NCCN2CCOCC2)cc1` stands -89.5% (active); under `O=C(COc1ccc([N+](=O)[O-])cc1Cl)Nn1cnnc1`, -17.4% (inactive). As for `CNC(=O)/C(=C\C=C\c1ccccc1)NC(=O)c1ccc([N+](=O)[O-])cc1`, the activity change is -78.9% (active).

Regarding `Cc1ccc(-n2c(SCC(=O)Nc3ccc4c(c3)OCO4)nnc2-c2ccoc2C)cc1`, the activity change is -79.7% (active).

Regarding `COc1ccc(S(=O)(=O)N(C)C)cc1NC(=O)COC(=O)c1n[nH]c2ccccc12`, the activity change is 9.12% (inactive). For `CCC1NC(=O)c2cccnc2-n2c1nc1ccc(C)cc1c2=O` (centres undefined), the activity change is -12% (inactive). Under `CCN(CC)CCNC(=O)c1ccc(NC(=O)c2cc(-c3ccncc3)nc3ccccc23)cc1` stands 4.76% (inactive); under `COc1ccc(S(=O)(=O)N2CCC(C(=O)NCCC(=O)NCCc3cccc(F)c3)CC2)cc1`, -0.519% (inactive); under `COc1ccc(CN2CCNC(=O)C2CC(=O)NCc2cn[nH]c2-c2ccccc2)c(F)c1` (centres undefined), -3.5% (inactive). Under `CC1(c2cccc(N)c2)OCCO1` stands -12.6% (inactive). Under `CC(=O)Nc1ccc2c3c(ccc([N+](=O)[O-])c13)CC2` stands -19% (inactive). As for `Cc1cc(OCC(=O)NCC(O)c2ccccc2)c2c(C)c(C)c(=O)oc2c1` (centres undefined), the activity change was 29.5% (inactive). As for `CC(=NNC(N)=O)C1CC2CCC1CC2` (centres undefined), the figure is 0.306% (inactive); as for `C[C@H]1CN([C@@H](C)CO)C(=O)c2cc(Br)cnc2O[C@H]1CN(C)S(=O)(=O)c1cccs1`, -4.3% (inactive); as for `C[C@@H]1CN([C@H](C)CO)C(=O)c2cc(-c3ccc(F)cc3)cnc2O[C@H]1CN(C)C(=O)c1ccc(F)cc1`, -4.52% (inactive). Turning to `CC(Oc1ccc(Cl)cc1)C(=O)OCC(=O)Nc1ncc(Cl)cc1Cl` (centres undefined), the activity change was -101% (active). As for `O=[N+]([O-])c1cccc(S(=O)(=O)N2CCCCCC2)c1`, the figure is -16.9% (inactive); as for `O=C(CSc1nnc(-c2cccnc2)n1Cc1ccco1)c1ccc(Cl)c(Cl)c1`, -12.1% (inactive); as for `O=C(COc1ccc(Br)cc1)OCC(=O)c1ccc[nH]1`, -1.12% (inactive).

As for `Nc1ccc2nc3c(=O)[nH]c(=S)[nH]c3nc2c1`, the activity change is -92.4% (active). Under `Cn1c(=N)n(CC(O)c2cccs2)c2ccccc21` (centres undefined) stands -1.02% (inactive). As for `Cc1ccc(C(=O)Nc2ccccc2-c2ccccc2)cc1S(=O)(=O)Nc1ccccc1`, the figure is -81.2% (active); as for `Cc1ccc(S(=O)(=O)N2C[C@H]3n4c(=O)ccc(=O)n4C[C@H](OC(=O)NC4CCCC4)[C@@]3(O)C2)cc1`, -5.45% (inactive); as for `COc1ccc(NC(=O)c2cc(-c3ccc(C)o3)nc3ccccc23)cc1`, -28.1% (inactive). For the compound `Cc1ccc(OCc2nnc(SC3CCc4ccccc4C3=O)n2C)cc1` (centres undefined), the activity change was -114% (active). Under `CCN1C(=O)[C@H]2[C@@H](c3ccc(C(F)(F)F)cc3)N[C@]3(CCCN(Cc4ccc(Br)cc4)C3=O)[C@H]2C1=O` stands -2.79% (inactive); under `Cc1ccc(-c2ccc(CN3C(C(C)C)C(=O)N(Cc4cn(CCC5OCCO5)nn4)CCS3(=O)=O)cc2)cc1` (centres undefined), 0.464% (inactive); under `CCN(CC)C(=O)C1=C(C)N(Cc2ccc(F)cc2)C(=O)C(CC(=O)NC2CCCC2)C1` (centres undefined), -23.9% (inactive). As for `O=C(NCc1ccccc1)C1CNCC(C(=O)NCc2ccccc2)C1` (centres undefined), the figure is -3.07% (inactive); as for `C[C@@H]1CN([C@H](C)CO)S(=O)(=O)c2ccc(C#CC3CCCCC3)cc2O[C@H]1CN(C)C(=O)Cc1ccncc1`, -2.79% (inactive); as for `COc1cc(C(=O)N2CCOC23CCN(Cc2ccccc2)CC3)cc(OC)c1OC`, -5.15% (inactive). Regarding `COc1ccc2c(CN3CCN(S(=O)(=O)c4cccs4)CC3)cc(=O)oc2c1`, the activity change is -11.7% (inactive). Under `C[N+]1(CC(O)COc2ccccc2)CCN(C(=O)c2ccc([N+](=O)[O-])cc2)CC1` (centres undefined) stands -11.2% (inactive); under `Cc1cccn2c(CNCC(C)Oc3cccnc3)c(C(=O)N3CCOCC3)nc12` (centres undefined), 1.22% (inactive); under `CCOc1ccc(CCNC(=O)COC(=O)c2ccc(C)c(S(=O)(=O)N3CCOCC3)c2)cc1OCC`, 11.9% (inactive). As for `O=C(CCc1ccccc1)Nc1ccnn1C1CCN(Cc2ccc(OCCO)cc2)CC1`, the figure is -97.2% (active); as for `CCCCCCN1C[C@H](O)[C@@H](n2cc(C3CC3)nn2)C[C@@H]1c1ccc(Cl)cc1`, -39.7% (inactive). Regarding `CC[C@]1(C(=O)OC)[C@H]2C(=O)N(Cc3ccccc3)C(=O)[C@H]2[C@H]2CN=C(SCc3ccc(C#N)cc3)N21`, the activity change was 4.34% (inactive). As for `CNC(=O)CSc1nnc(CCc2ccccc2)n1-c1ccccc1`, the figure is -7.79% (inactive); as for `CC(=O)c1ccc(OCC(=O)N(C)C2CCS(=O)(=O)C2)cc1` (centres undefined), -6.59% (inactive); as for `CC[C@]1(C(=O)OC)[C@H]2C(=O)N(Cc3ccccc3)C(=O)[C@H]2[C@H]2CN=C(SCc3ccccc3)N21`, 14.7% (inactive). With `C[C@H]1CN([C@@H](C)CO)C(=O)c2cc(-c3ccccc3F)cnc2O[C@H]1CN(C)C(=O)C1CCOCC1`, the activity change is -1.4% (inactive). Under `CSc1nnc(CNC(=O)c2ccccc2)n1-c1ccc(F)cc1` stands -88.2% (active).

For the compound `Cc1ccc([C@H]2N[C@]3(CCCN(CC4CCCCC4)C3=O)[C@H]3C(=O)N(Cc4ccccc4)C(=O)[C@@H]23)cc1`, the activity change is -5.04% (inactive). `CC(C)Oc1ccc(CCc2n[nH]c(=S)n2Cc2ccccc2)cc1`: the activity change is 3.01% (inactive).
